According to PubChem BioAssay AID1619 (SRMLSC, 2009):
About 830 (0.38%) of roughly 220,000 compounds were called active.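 Rule for the calls: active = compound inhibiting the enzyme by more than half at any dose during confirmatory dose-response retesting; inconclusive = strong single-dose inhibitors picked by rank but not retested; inactive = the rest.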 The list is a sample of the results. Results with a measured potency or affinity are listed apart.

What follows are compounds tested against Leucine aminopeptidase (Plasmodium falciparum (isolate 3D7)) (UniProt Q8IL11) (assay: P. falciparum M17LAP inhibitors, primary screen, biochemical, fluorogenic H-Leu-NHMec substrate, 1536-well (AID 1619;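 note: plate controls were full reaction with DMSO carrier for no effect and no enzyme background for full effect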)). Conditions: recombinant M17LAP, H-Leu-NHMec fluorogenic kinetic assay; at 30 µM; hits give high values.
Sequence of Leucine aminopeptidase (Plasmodium falciparum (isolate 3D7)) (Q8IL11 whole entry, looked up): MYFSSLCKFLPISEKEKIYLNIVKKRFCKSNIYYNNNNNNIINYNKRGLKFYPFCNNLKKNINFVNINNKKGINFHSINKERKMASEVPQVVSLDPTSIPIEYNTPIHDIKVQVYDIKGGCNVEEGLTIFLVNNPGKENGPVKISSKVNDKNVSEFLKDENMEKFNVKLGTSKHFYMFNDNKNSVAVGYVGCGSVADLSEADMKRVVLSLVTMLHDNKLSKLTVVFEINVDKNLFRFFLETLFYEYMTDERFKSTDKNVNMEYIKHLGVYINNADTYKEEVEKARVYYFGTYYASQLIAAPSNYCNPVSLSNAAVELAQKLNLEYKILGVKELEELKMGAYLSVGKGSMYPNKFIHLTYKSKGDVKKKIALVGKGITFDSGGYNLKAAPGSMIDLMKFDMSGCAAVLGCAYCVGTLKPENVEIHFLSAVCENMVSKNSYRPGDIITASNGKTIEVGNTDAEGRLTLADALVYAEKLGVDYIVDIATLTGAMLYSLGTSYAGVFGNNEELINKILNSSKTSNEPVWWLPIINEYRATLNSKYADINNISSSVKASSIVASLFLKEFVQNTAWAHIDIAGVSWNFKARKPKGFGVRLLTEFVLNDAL

inhibition, inactive:
CCOC(=O)c1nnn(-c2nonc2-n2cccc2)c1CCl 7.36%, COC(=O)CN(c1ccccc1OC)S(=O)(=O)c1ccccc1 -2.64%, Cc1ccc(C)c(NC2=C(Cl)C(=O)OC2OC(C)C)c1 (stereo not given) -15.8%, CC(=O)N1CCC(N(C(=O)Nc2ccc(F)cc2)C2CCCC2)CC1 11%, CC(C)(C)c1ccc(C(=O)c2c[nH]c(C(=O)NCC3CCCO3)c2)cc1 (stereo not given) -3.09%, NC(=O)c1ncc(C(F)(F)F)cc1Oc1cccc(C(F)(F)F)c1 -2.19%, Cc1cc(C)nc(NC(=O)C2c3ccccc3Oc3ccccc32)n1 5.07%, CCN(CC)CCNc1nc(-c2cccs2)c(CC(=O)O)s1 0.71%, CCCc1cc(C(=O)Nc2sc(C)c(CC)c2C#N)no1 3.41%, COC(=O)C1=C(C)N(Cc2ccccc2)C(=O)/C1=C\c1ccco1 23.3%, O=C(CN1C(=O)S/C(=C\c2ccccc2)C1=O)NNC(=O)c1ccccc1O 9.15%, O=C(NNC(=O)c1ccccc1O)c1ccco1 20.5%, O=C(CSc1nnc(-c2ccccc2)n1Cc1ccccc1)NNC(=O)c1ccccc1O 10.4%, O=C(O)c1ccc(COc2ccccc2/C=C2\NC(=O)N(Cc3ccccc3)C2=O)cc1 20.1%, O=C1/C(=C\c2ccco2)SC(=S)N1Cc1ccccc1 21.4%, O=C(Nc1ccc(O)cc1C(=O)O)c1ccc2c(c1)C(=O)N(Cc1ccco1)C2=O -9.39%, O=C(Nc1ccc(O)cc1)c1ccc2c(c1)C(=O)N(Cc1ccco1)C2=O 13.2%, Cc1cccc(C(=O)NCCC(=O)Nc2nc(C)c(Cc3ccc4c(c3)OCO4)s2)c1 -0.81%, CC(C)NC(=S)N1CCN(c2ncccn2)CC1 -3.12%, COc1ccc(C(=O)NC2CCN(C(=S)Nc3ccc(C)cc3)CC2)cc1 3.35%, O=C(NC(Cc1ccccc1)C(=O)NC1CC1)OCc1ccccc1 (stereo not given) 9.99%, CCCOc1ccc(OCCSc2nnc(N)s2)cc1 -4.02%, Cc1cc(C)c(/C=N/NC(=O)c2nnn(-c3nonc3N)c2COc2ccc(F)cc2)c(C)c1 11.6%, CC(=O)Nc1nc(COc2ccccc2)cs1 -12.2%, O=[N+]([O-])c1ccc(N2CCN(S(=O)(=O)c3ccccc3)CC2)cc1NCCN1CCOCC1 -0.09%, CCOC(=O)c1cc(NC(=O)c2cccnc2)ccc1N1CCOCC1 -6.5%, Cc1ccnc(SCC(=O)N2CCCc3ccccc32)n1 -6.82%, O=S(=O)(Nc1cccc2c1CCCC2)c1cccc(C(F)(F)F)c1 -8.32%, COc1ccc([N+](=O)[O-])cc1NC(=O)Cc1ccc(Cl)cc1 8.59%, COc1cc([N+](=O)[O-])ccc1NC(=O)Cc1ccc(C)cc1 -2.2%, Cc1ccc(NC(=O)CSc2nnc(-c3ccco3)c(-c3ccco3)n2)cc1 53.2%, Cc1cccc(NC(=O)CSc2nnc(-c3ccco3)o2)c1C 0.69%, CC(=O)c1ccc(NC(=O)CSc2nnc(-c3ccco3)c(-c3ccco3)n2)cc1 22.5%, Cc1ccccc1NC(=O)CSc1nnc(-c2ccco2)c(-c2ccco2)n1 42.7%, CC1CN(Cc2nnc(-c3ccccc3)o2)CC(C)O1 (stereo not given) 3.22%, Cc1c(NC(=O)CN2C(=O)c3cccc4cccc2c34)c(=O)n(-c2ccccc2)n1C 29.2%, COc1cccc(CNC(=O)C2CCC(CNc3c(N4CCC(C)CC4)c(=O)c3=O)CC2)c1 (stereo not given) -8.13%, O=C(CCc1ccccc1)NNC(=S)Nc1ccc(F)cc1 5.08%, CC(C)(C)Sc1ccc(/C=N/O)cc1[N+](=O)[O-] -1.67%, N=C1/C(=C/c2cccs2)C(=O)N=C2SN=C(SCc3ccccc3)N12 14.2%, CC(C)CSC1=NSC2=NC(=O)/C(=C\c3cccs3)C(=N)N12 9.74%, O=C(CN1CCc2ccccc2C1)N1CCN(S(=O)(=O)c2ccccc2)CC1 7.42%, CCOc1ccc2nc(NC(=O)C(NS(=O)(=O)c3cccc4nsnc34)C(C)C)sc2c1 (stereo not given) -8.83%, CCCSc1nc2c3c(sc2c(=O)[nH]1)CC(C)(CC)OC3 (stereo not given) -0.94%, CC1(C)Cc2sc3c(=O)[nH]c(=S)[nH]c3c2CO1 6.75%, CCOC(=O)c1c(NC(=O)/C=C/C(=O)O)sc(C)c1-c1ccc(C)c(C)c1 8.96%, COC(=O)c1c(NC(=O)/C=C/C(=O)O)sc(C)c1-c1ccc(C)cc1 14.7%, COCCNc1nc2nonc2nc1N1C[C@H]2CC[C@H]1C2 8.08%, COc1ccc(N2CCN(CCCNC(=O)C3(S(=O)(=O)c4ccc(Cl)cc4)CC3)CC2)cc1 16%, COc1cc(NC(=O)CN2CCN(Cc3ccc4c(c3)OCO4)CC2)cc(OC)c1 19.9%, O=C(Nc1ccc2c(c1)CCC2)C1CCCO1 (stereo not given) 6.84%, Cc1ccc(NC(=O)C2CCCCC2C(=O)O)cc1C (stereo not given) 16.6%, Cc1ccc(NC(=O)C2CCCCC2C(=O)O)cc1Cl (stereo not given) 77.4%, O=C(O)C1CCCCC1C(=O)Nc1ccc(Cl)cc1 (stereo not given) 54.6%, O=C(NNC(=O)C1CC=CCC1C(=O)O)c1ccc(Cl)cc1 (stereo not given) 7.35%, Cc1onc(-c2ccccc2Cl)c1C(=O)Nc1ccccc1C(=O)NC(C)C 9.44%, COc1cc(C(=O)NC(C)c2cnn(-c3ccccc3C)c2C)cc(OC)c1OC (stereo not given) 5.89%, COC(=O)c1c(NC(=O)CSc2ncnc3[nH]ncc23)sc2c1CCC2 33%, CN(C)S(=O)(=O)c1cccc(CSc2cccc[n+]2[O-])c1 -1.76%, Cc1ccc2cc(CCNC(=O)C(=O)c3c[nH]c4ccccc34)c(=O)[nH]c2c1 -4.94%
